Bioassay records: PubChem BioAssay, National Center for Advancing Translational Sciences (NCATS)
Sampled rows, rich in hits. Any-hit rate of the full collection: about 2.4%.
D2 PAM-1 = human D2 receptor positive allosteric modulation | P14416 | potentiation, % (test concentration not listed) | 360,000 compounds, 0.23% hits | DiscoveRx D2 beta-arrestin cells, luminescence, 90 min; 100% = 57 uM dopamine signal; in the data active = potentiation above about 50%; inconclusive = mostly about 30% to 49%
Target sequence (P14416 whole entry, looked up): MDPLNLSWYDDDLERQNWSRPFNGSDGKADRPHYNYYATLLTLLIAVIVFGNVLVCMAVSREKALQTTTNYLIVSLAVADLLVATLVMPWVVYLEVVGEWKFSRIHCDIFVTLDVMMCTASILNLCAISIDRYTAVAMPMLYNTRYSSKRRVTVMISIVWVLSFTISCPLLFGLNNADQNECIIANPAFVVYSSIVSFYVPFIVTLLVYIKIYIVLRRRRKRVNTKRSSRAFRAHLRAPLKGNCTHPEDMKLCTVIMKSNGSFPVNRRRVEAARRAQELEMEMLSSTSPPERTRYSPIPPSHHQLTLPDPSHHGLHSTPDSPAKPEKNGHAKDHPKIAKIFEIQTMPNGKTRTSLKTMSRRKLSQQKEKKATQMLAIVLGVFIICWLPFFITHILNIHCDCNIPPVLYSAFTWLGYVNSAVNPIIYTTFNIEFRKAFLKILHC
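D2 cells co-treated with compound plus 50 nM dopamine (EC20) for 90 min at 37 deg C to detect potentiation. Beta-arrestin recruitment was read as enzyme-fragment luminescence after 1 h at ambient temperature. Full response was set by 57 uM dopamine.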
D2 antag = antagonizes the human D2 dopamine receptor; P14416; HEK293 TREx D2 cells, calcium flux, dopamine EC80; inhibition, % at 10 µM; 340,000 compounds, 2% hits; in the data active = inhibition above about 30%; inactive = below that, where a call was filed
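Inhibition of EC80 dopamine-driven calcium flux, recorded kinetically, defines activity here; cells are a tetracycline-induced HEK293 T-REx line expressing force-coupled D2.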
D2 ag-1 = agonists of human D2 dopamine receptor (beta-arrestin) | DiscoveRx PathHunter D2 beta-arrestin, luminescence, 90 min; 100% = 57 uM dopamine signal | activation, % (test concentration not listed) | 360,000 compounds, 0.084% hits; in the data active = activation above about 40%; inconclusive = between about 15% and that limit
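DiscoveRx PathHunter D2 beta-arrestin cells (2,100/well) attached overnight, then compound-stimulated 90 min at 37 C in HBSS/10 mM HEPES/0.1% Tween-20 buffer; beta-galactosidase complementation read by luminescence after 1 h at ambient temperature. Dopamine 57 uM final (EC100) as control.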
D2 ag-2 = agonists of human D2 dopamine receptor; P14416; HEK293 T-REx D2 cells, calcium flux agonist mode; activation, % at 2 µM; 340,000 compounds, 0.53% hits; AID 485358;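 active = activation over 3 SD above normal in the single-dose calcium agonist read, cut at about 30% in these data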
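Agonism is scored from calcium flux in a force-coupled, inducible HEK293 cell line expressing D2, read kinetically for 180 s after compound addition against dopamine controls.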
D2 PAM-2 = positive allosteric modulators of human D2 dopamine receptor. P14416. HEK293 T-REx D2, calcium flux, EC20 dopamine potentiation. potentiation, % at 10 µM. 340,000 compounds, 0.34% hits. AID 485347;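 active = potentiation over 3 SD above the plate norm, cut at about 30% in these data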
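Potentiation of an EC20 dopamine calcium response measured kinetically over 180 s, after a preceding 180 s compound-only read flagging agonists. Cells: inducible Hek293 Trex D2 line, 4000/well, cultured overnight at 30 C before dye loading.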
D3 ag = confirmation of human D3 dopamine receptor agonists, beta-arrestin | shares compounds with D2 ag-2 | DiscoveRx D3 beta-arrestin cells, luminescence, 90 min | Potency, µM (top dose mostly 76.9 µM), hits mostly activators | 2,300 compounds, 4% hits; note: nearly all actives have a fitted effect of over 70% in size
D2 ag-3 = activates human D2 dopamine receptor in D3 counterscreen; shares compounds with D2 ag-2; 2,300 compounds, 5.9% hits; AID 720507; Potency, µM (top dose mostly 76.9 µM), usual class: activators; DiscoveRx PathHunter D2 beta-arrestin, luminescence, 90 min; response scale: percent relative to full dopamine signal; note: nearly all actives have a fitted effect of over 70% in size
Large screens that a line does not name were inactive (follow-up assays come after a bar, where shown). Unless noted, calls come from the whole dose curve; as a rule, active = well fitted activation curve with a large enough effect; inconclusive = small, poorly fitted or top-dose-only effect; inactive = flat fitted curve, though single readings scatter.

COc1cccc(-n2c(=O)c3sccc3n(CC(=O)NC3CCCC3)c2=O)c1	none
CCOc1ccccc1CNCc1cccn1-c1nnc(N2CCN(c3ccccc3)CC2)s1	none (no result: D2 PAM-1, D2 antag, D2 ag-1)
CSCCC(NC(=O)c1ccccc1)C(=O)Nc1ccncc1 (stereo unspecified)	none
Cn1c(=O)oc2cc(S(=O)(=O)NCCN3CCCCCC3)ccc21	none
COC(=O)NC(=S)Nc1ccc(Oc2ccc(Cl)cc2)c(Cl)c1	none
O=C(Nc1sc2c(c1C(=O)O)CCC2)c1ccco1	none
O=C(CC1N=C2c3ccccc3N=C(SCc3ccc(Cl)cc3)N2C1=O)NCCc1ccccc1 (stereo unspecified)	none (no result: D2 PAM-1, D2 antag, D2 ag-1)
Cc1ccc(OCCN2CCN(C(=O)CCC(=O)Nc3nnc(C(C)C)s3)CC2)cc1	none
NC(=O)CSc1nccn1Cc1ccccc1	D2 antag 45 | D3 ag inactive | D2 ag-3 inactive
COC(=O)c1cc2oc3ccccc3c2n1Cc1c(F)cccc1Cl	none (no result: D2 PAM-1, D2 antag, D2 ag-1)
COc1ccc(CC(=O)Nc2ccc(F)c(F)c2F)cc1S(=O)(=O)N1CCOCC1	none | D3 ag inactive | D2 ag-3 inactive
OC(CNCC1COc2ccccc2O1)COc1ccccc1F (stereo unspecified)	D2 antag 95.6, D2 ag-2 78.3 | D3 ag inactive | D2 ag-3 inactive
Cc1[nH]c2ccccc2c1C(=O)CN1C(=O)C(=O)N(C2CCCC2)C1=O	none | D3 ag inactive | D2 ag-3 inactive
COc1ccc(CCN2C(=O)CN(C3CCC(C)CC3)C(=O)C2c2ccc(OC(C)C)c(OC)c2)cc1OC (stereo unspecified)	none (no result: D2 PAM-1, D2 antag, D2 ag-1)
O=C(Nc1ccc(C(=O)NCCCN2CCN(c3ccccc3)CC2)cc1)C1=CSCCO1	D2 antag 81.4, D2 ag-1 44.4, D2 ag-2 81.8 | D3 ag inactive | D2 ag-3 inconclusive
Nc1ncnc2c1ncn2C1OC(C(=O)NC2CC2)C(O)C1O (stereo unspecified)	none | D3 ag inactive | D2 ag-3 inactive
CCc1nc2ccc(C(=O)NCCCN3CCN(c4ccccc4F)CC3)cc2nc1CC	D2 antag 88 | D3 ag inactive | D2 ag-3 inactive
CCNCc1ccccc1OCc1ccccc1	none
COc1cc(CNCCN2CCOCC2)ccc1OCC(=O)NC(C)(C)C	D2 ag-2 34 | D3 ag inactive | D2 ag-3 inactive
O=C(CNC(=O)c1ccccc1)N/N=C/c1cn[nH]c1-c1ccccc1	none
CCOC(=O)CC(NC(=O)c1cc2cc(OC)ccc2oc1=O)c1ccc(OC)cc1 (stereo unspecified)	none (no result: D2 PAM-1, D2 antag, D2 ag-1)
COCCCNC(=O)C1CCN(S(=O)(=O)c2c(C)noc2/C=C\c2ccc(OC)cc2)CC1	none
C=CCn1c(COc2ccc(Cl)cc2)nnc1SCC(=O)Nc1ccc(S(N)(=O)=O)cc1	D2 ag-2 59.0 | D3 ag inactive | D2 ag-3 inactive
O=C(NCCN1CCN(C(=O)c2cccc(Br)c2)CC1)C(=O)Nc1ccc(Br)cc1	none
CCOc1ccccc1N1CCN(CC(O)COc2ccc3c(C)cc(=O)oc3c2)CC1 (stereo unspecified)	D2 antag 64.8, D2 ag-2 54.8 | D3 ag inactive | D2 ag-3 inactive
CCOC(=O)C1=C(C)N=c2s/c(=C3/C(=O)Nc4ccccc43)c(=O)n2C1c1ccc(C)cc1 (stereo unspecified)	none
CC(=O)c1cccc(OCC(O)CNCC2CCCCC2)c1 (stereo unspecified)	none
O=C(Cn1nnc(-c2ccc3c(c2)OCO3)n1)NCc1ccccc1	none
COc1ccc(S(=O)(=O)c2c(Nc3ccccc3F)sc(C(=O)c3cccc(OC)c3)c2N)cc1	none (no result: D2 PAM-1, D2 antag, D2 ag-1)
O=C(Nc1ccnn1C1CCN(CCCc2ccccc2)CC1)c1ccccc1	D2 antag 43.6 | D3 ag inactive | D2 ag-3 inactive
CCCN1CCC2(CC1)C(C#N)=C(N)Oc1c2sc2nc(C)cc(C)c12	D2 antag 96, D2 ag-2 78 | D3 ag inactive | D2 ag-3 inactive
COc1ccc(CN2CCN(Cc3cc4ccccc4o3)CC2CCO)cc1C (stereo unspecified)	D2 ag-1 inconclusive, D2 ag-2 66 | D3 ag inactive | D2 ag-3 inactive
Cc1oc(-c2cccc(Cl)c2)nc1CN1CCC(C(=O)NCCCN2CC(C)CC(C)C2)CC1 (stereo unspecified)	D2 ag-2 34.8 | D3 ag inactive | D2 ag-3 inactive
CC(OC(=O)c1ccc(-n2cnnn2)cc1)C(=O)Nc1ccccc1[N+](=O)[O-] (stereo unspecified)	none | D3 ag inactive | D2 ag-3 inactive
Cc1nn(-c2ccccc2)c2c1cc1c(=O)[nH]c(=O)nc-1n2-c1cccc(C(F)(F)F)c1	none (no result: D2 PAM-1, D2 antag, D2 ag-1)
Cn1c(C=O)c(C#CC(C)(C)O)c2ccccc21	none | D3 ag inactive | D2 ag-3 inactive
Cc1c2c(nc3c(C)cccc13)OC(C)C2 (stereo unspecified)	none | D3 ag inactive | D2 ag-3 inactive
COc1ccc(C(=O)Nc2nc3n(n2)C(c2ccc(F)cc2)C=C(c2ccc(Cl)cc2)N3)cc1 (stereo unspecified)	none (no result: D2 PAM-1, D2 antag, D2 ag-1, D2 PAM-2)
CCN1CCN(C(=O)CNC(=O)c2nn(-c3ccc(OC)cc3)c(=O)c3ccccc23)CC1	D2 ag-2 51 | D3 ag inactive | D2 ag-3 inactive
CCCc1nc2ccc(NC(C)=O)cc2c(=O)n1Cc1ccccc1Cl	none | D3 ag inactive | D2 ag-3 inactive
CCO[C@H]1OC(C(=O)N2CCCCCCC2)=C[C@@H](c2csc3ccccc23)[C@@H]1CCCO	none
O=C(CSCc1ccccc1Br)N/N=C/c1ccc2c(c1)OCO2	none
Cc1ccc(Cl)cc1N(C)C(=O)c1cc2ccc3cccnc3c2[nH]1	none (no result: D2 PAM-1, D2 antag, D2 ag-1, D2 ag-2)
COc1ccc(OC)c(-n2c(CN3CCC(C(N)=O)CC3)nc3ccccc3c2=O)c1	D2 ag-2 57 | D3 ag inactive | D2 ag-3 inactive
CCOc1ccccc1NC(=O)CSc1ncc2c(n1)-c1ccccc1N(CC)S2(=O)=O	none (no result: D2 PAM-1, D2 antag, D2 ag-1)
Cc1cccc(N2CCN(Cc3cn(C)nc3-c3ccccc3F)CC2)n1	D2 antag 30.4, D2 ag-1 inconclusive, D2 ag-2 51.4 | D3 ag inactive | D2 ag-3 inactive
